Measurements taken from PubChem BioAssay (NCI).
About 83,000 compounds went through this panel and 20% of them were active in at least one assay; those are over-represented in the sample as a whole.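 Plates (96-well) were seeded with cells, treated with compound at one concentration, and incubated for 48 hours before percent growth was determined.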 Unmarked numbers belong to inactive results. Calls of active or inactive are those of the source. How the source made its calls: active means growth percent below 10; inactive means the rest.

Assays:
Test in all cases: NCI-60 one-dose screen, 48 h (100 = growth as untreated, 0 = no growth, -100 = all killed)
Conditions in all cases: 10 µM
NCI-H23 lung = test system: NCI-H23 lung
NCI-H226 lung = test system: NCI-H226 lung
HOP-62 NSCLC = test system: HOP-62 NSCLC
NCI-H460 lung = test system: NCI-H460 lung
HOP-92 NSCLC = test system: HOP-92 NSCLC
A549/ATCC NSCLC = test system: A549/ATCC NSCLC
786-0 renal = test system: 786-0 renal
COLO 205 colon = test system: COLO 205 colon
DU-145 prostate = test system: DU-145 prostate
K-562 leukemia = test system: K-562 leukemia
MALME-3M melanoma = test system: MALME-3M melanoma
MDA-MB-231 breast = test system: MDA-MB-231 breast
RXF 393 renal = test system: RXF 393 renal
SF-268 CNS = test system: SF-268 CNS
SF-295 CNS = test system: SF-295 CNS
SF-539 CNS = test system: SF-539 CNS
UACC-257 melanoma = test system: UACC-257 melanoma
M14 melanoma = test system: M14 melanoma
NCI-H522 lung = test system: NCI-H522 lung

O=[N+]([O-])c1cccc(/C=N/NC(=S)NC23CC4CC(CC(C4)C2)C3)c1
growth (NCI-H23 lung): 86.6%
growth (NCI-H226 lung): 48.4%
growth (HOP-62 NSCLC): 24.3%
growth (NCI-H460 lung): 56.4%
growth (HOP-92 NSCLC): 64%
growth (A549/ATCC NSCLC): 56.5%
growth (786-0 renal): 79.8%
growth (COLO 205 colon): 102%
growth (DU-145 prostate): 83.9%
growth (K-562 leukemia): 89.2%
growth (MALME-3M melanoma): 60.1%
growth (MDA-MB-231 breast): 70.2%
growth (RXF 393 renal): 75.9%
growth (SF-268 CNS): 77.8%
growth (SF-295 CNS): 73.3%
growth (SF-539 CNS): 92.3%
growth (UACC-257 melanoma): 76.4%
growth (M14 melanoma): 89%

C[C@@H](C[C@H](CCO)c1ccccc1)c1ccc2ccccc2c1
growth (NCI-H23 lung): -65.1% (active)
growth (NCI-H226 lung): -65.7% (active)
growth (HOP-62 NSCLC): -55% (active)
growth (NCI-H460 lung): -48.5% (active)
growth (HOP-92 NSCLC): -95.6% (active)
growth (A549/ATCC NSCLC): -81.4% (active)
growth (786-0 renal): -90.6% (active)
growth (COLO 205 colon): -86.9% (active)
growth (DU-145 prostate): -40.9% (active)
growth (K-562 leukemia): -35.2% (active)
growth (MALME-3M melanoma): -87.6% (active)
growth (MDA-MB-231 breast): -73.6% (active)
growth (RXF 393 renal): -87.4% (active)
growth (SF-268 CNS): -70.4% (active)
growth (SF-295 CNS): -89.2% (active)
growth (SF-539 CNS): -82.7% (active)
growth (M14 melanoma): -84.2% (active)

CC(C)(C)OC(=O)N1CCc2c(sc3ncnc(N/N=C/c4cccc5ccccc45)c23)C1
growth (NCI-H23 lung): 12.9%
growth (NCI-H226 lung): 31%
growth (HOP-62 NSCLC): 27.8%
growth (NCI-H460 lung): 4.98% (active)
growth (HOP-92 NSCLC): 25.6%
growth (A549/ATCC NSCLC): 23.8%
growth (786-0 renal): 16.9%
growth (COLO 205 colon): 13.8%
growth (DU-145 prostate): 49.7%
growth (K-562 leukemia): 7.07% (active)
growth (MALME-3M melanoma): 49.9%
growth (MDA-MB-231 breast): 45.6%
growth (RXF 393 renal): 2.63% (active)
growth (SF-268 CNS): 46.7%
growth (SF-295 CNS): 1.31% (active)
growth (SF-539 CNS): -11.3% (active)
growth (UACC-257 melanoma): 40.6%
growth (M14 melanoma): 20.3%

CN(C)CCCOc1ccc(OCCCN(C)C)c2c1C(=O)c1ccccc1C2=O
growth (NCI-H23 lung): -19.6% (active)
growth (NCI-H226 lung): -5.49% (active)
growth (HOP-62 NSCLC): -1.4% (active)
growth (NCI-H460 lung): 0.0676% (active)
growth (HOP-92 NSCLC): -0.93% (active)
growth (NCI-H522 lung): -48.5% (active)
growth (786-0 renal): 16.6%
growth (DU-145 prostate): 4.83% (active)
growth (K-562 leukemia): 7.12% (active)
growth (MALME-3M melanoma): -43% (active)
growth (MDA-MB-231 breast): -20.5% (active)
growth (RXF 393 renal): -9.08% (active)
growth (SF-268 CNS): -4.36% (active)
growth (SF-295 CNS): 14.4%
growth (SF-539 CNS): -1.42% (active)
growth (UACC-257 melanoma): 5.21% (active)
growth (M14 melanoma): 1.61% (active)

O=C(Nc1cccc2c1CCCC2)c1cc2ccccc2cc1O
growth (NCI-H23 lung): 3.43% (active)
growth (NCI-H226 lung): 35.1%
growth (HOP-62 NSCLC): 69.9%
growth (NCI-H460 lung): 27.3%
growth (HOP-92 NSCLC): -20.6% (active)
growth (NCI-H522 lung): 18.8%
growth (786-0 renal): 43.7%
growth (COLO 205 colon): 92.3%
growth (DU-145 prostate): 51.2%
growth (K-562 leukemia): 16.9%
growth (MALME-3M melanoma): 26.8%
growth (MDA-MB-231 breast): 34.8%
growth (RXF 393 renal): 39.5%
growth (SF-268 CNS): 38.2%
growth (SF-295 CNS): 79.9%
growth (SF-539 CNS): 34.2%
growth (UACC-257 melanoma): 22.3%
growth (M14 melanoma): 21.5%

C=CCN(CC=C)C(=O)[C@H](CC)[C@@H]1CC[C@@H](C)[C@@H]([C@H](C)[C@@H](O)[C@@H](C)C(=O)[C@H](CC)C2O[C@]3(C=CC(=O)[C@]4(CC[C@@](C)([C@H]5CC[C@](O)(CC)[C@H](C)O5)O4)O3)[C@H](C)C[C@@H]2C)O1 (stereo not given in full)
growth (NCI-H23 lung): 18.6%
growth (NCI-H226 lung): 13.8%
growth (HOP-62 NSCLC): 31.4%
growth (NCI-H460 lung): 15.2%
growth (HOP-92 NSCLC): -8.35% (active)
growth (NCI-H522 lung): 11.6%
growth (786-0 renal): 44.3%
growth (DU-145 prostate): 74.8%
growth (K-562 leukemia): 18.7%
growth (MALME-3M melanoma): -25.1% (active)
growth (MDA-MB-231 breast): 23.1%
growth (RXF 393 renal): 21.4%
growth (SF-268 CNS): 58.9%
growth (SF-295 CNS): 5.69% (active)
growth (SF-539 CNS): 53.2%
growth (UACC-257 melanoma): 20.6%
growth (M14 melanoma): 17.3%

Cc1cc(Cl)ccc1Nc1nc(C(F)(F)F)ccc1C(=O)N/N=C/c1cccc(O)c1
growth (NCI-H23 lung): 43.8%
growth (NCI-H226 lung): 38.8%
growth (HOP-62 NSCLC): 44.2%
growth (NCI-H460 lung): 30.9%
growth (HOP-92 NSCLC): 48.1%
growth (NCI-H522 lung): 40.2%
growth (786-0 renal): -30.6% (active)
growth (COLO 205 colon): 28.2%
growth (K-562 leukemia): 20.7%
growth (MDA-MB-231 breast): 39.7%
growth (SF-268 CNS): 39.3%
growth (SF-295 CNS): 6.71% (active)
growth (SF-539 CNS): 23.5%
growth (UACC-257 melanoma): 44.1%
growth (M14 melanoma): 43.9%

COc1cc(-c2ccc(N=Nc3ccc4c(S(=O)(=O)O)ccc(N)c4c3O)c(OC)c2)ccc1N=Nc1ccc2c(S(=O)(=O)O)ccc(N)c2c1O
growth (NCI-H23 lung): 101%
growth (NCI-H226 lung): 102%
growth (HOP-62 NSCLC): 85.9%
growth (NCI-H460 lung): 108%
growth (NCI-H522 lung): 105%
growth (A549/ATCC NSCLC): 106%
growth (786-0 renal): 120%
growth (DU-145 prostate): 122%
growth (K-562 leukemia): 121%
growth (MDA-MB-231 breast): 106%
growth (RXF 393 renal): 93.3%
growth (SF-268 CNS): 102%
growth (SF-539 CNS): 102%
growth (UACC-257 melanoma): 109%
growth (M14 melanoma): 107%
